Screening results (PubChem BioAssay)
Hits are enriched below; roughly 2.3% of the tested compounds scored in any of these assays.
GLD-1 TGE inh = GLD-1-TGE RNA interaction inhibition (C. elegans); purified GLD-1 + fluorescein TGE RNA, fluorescence polarization; inhibition, % at 5.96 µM; hit rate 0.44% among 320,000;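 active means percent inhibition above a per-plate cutoff, the plate mean of test compounds plus 3 SD, cut at about 30% in these data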;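 further: 0% = DMSO wells with GLD-1 and probe and 100% = wells lacking GLD-1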
Target sequence (Q17339 whole entry, looked up): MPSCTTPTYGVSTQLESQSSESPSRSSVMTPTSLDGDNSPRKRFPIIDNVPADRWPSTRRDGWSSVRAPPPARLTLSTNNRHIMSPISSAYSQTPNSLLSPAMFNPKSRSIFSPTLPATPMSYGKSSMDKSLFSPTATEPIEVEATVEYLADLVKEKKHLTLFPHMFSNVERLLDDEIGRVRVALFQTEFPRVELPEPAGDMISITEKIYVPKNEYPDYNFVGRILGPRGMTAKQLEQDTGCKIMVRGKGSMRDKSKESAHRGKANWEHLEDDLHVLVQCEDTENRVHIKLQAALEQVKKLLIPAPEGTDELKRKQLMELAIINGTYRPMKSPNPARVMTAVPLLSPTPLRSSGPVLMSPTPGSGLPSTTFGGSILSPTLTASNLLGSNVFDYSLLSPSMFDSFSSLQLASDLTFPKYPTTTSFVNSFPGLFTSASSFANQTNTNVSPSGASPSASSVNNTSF
Mcl-1 Bim block = disrupts Bim peptide binding to human Mcl-1 | hit rate 0.1% among 190,000 | AID 1009 | Q07820 | Bead-based flow cytometry, Bim peptide-Mcl-1 binding | inhibition, % at 10 µM; in the data active means inhibition above about 40%;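 further: 0% = no compound tracer wells and 100% = peptide blocker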
Mcl1 Noxa PPI = disrupts binding of human Mcl-1 to Noxa peptide; TR-FRET Mcl-1/Noxa peptide binding, 2 h; hit rate 1.5% among 220,000; inhibition, % at 21.7 µM; AID 1022;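 active means compounds that cut the protein-peptide binding signal by more than 50% relative to plate controls in a single-dose test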;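 further: His-tagged Mcl-1 with rhodamine Noxa BH3 peptide and terbium anti-His antibody; 0% = Mcl-1 plus Noxa peptide wells and 100% = peptide-only wells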
Mcl1 Bid PPI = Mcl-1/Bid interaction inhibition; Q07820; TR-FRET Mcl-1/Bid-Dy647 peptide binding, 1536-well; inhibition, % at 21.7 µM; hit rate 0.97% among 220,000; AID 1021;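 active means compounds that cut the binding signal by more than half at the single screening dose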;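 further: His-tagged Mcl-1 with europium anti-His antibody binding Bid BH3 peptide; 0% = Mcl-1 plus peptide wells and 100% = peptide-only wells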
MCL1-BIM inh = inhibitors of human MCL1 binding to BIM-BH3 peptide | Q07820 | GST-MCL1 / FITC-Bim-BH3 fluorescence polarization | AID 2057 | inhibition, % at 10.9 µM | hit rate 0.68% among 320,000;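 active means inhibition above the mean inhibition of all tested compounds plus 3 SD, set per campaign, cut at about 40% in these data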;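 further: 0% = DMSO wells and 100% = unlabeled Bim-BH3 peptide control; higher means more loss of mP so more displacement of Bim peptide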
BCLXL inh = blocks human Bcl-xL binding to Bim BH3 peptide; inhibition, % at 10.9 µM; GST-Bcl-xL / FITC-Bim BH3 peptide fluorescence polarization; hit rate 0.7% among 320,000;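 active means inhibition above the mean of all tested compounds plus 3 SD, cutoff set per campaign, cut at about 30% in these data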;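 further: 0% = DMSO wells and 100% = unlabeled Bim-BH3 peptide competitor; inhibitors lower millipolarization by displacing the labeled peptide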
Target sequence (Q07817 whole entry, looked up): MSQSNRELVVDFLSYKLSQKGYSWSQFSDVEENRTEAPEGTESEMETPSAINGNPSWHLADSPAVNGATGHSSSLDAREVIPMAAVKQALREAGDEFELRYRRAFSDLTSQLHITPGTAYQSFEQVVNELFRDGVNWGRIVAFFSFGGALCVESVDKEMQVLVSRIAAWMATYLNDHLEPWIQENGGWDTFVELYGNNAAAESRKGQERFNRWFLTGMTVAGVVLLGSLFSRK
Numbers without * were called inactive; x = no result shown.

SMILES | GLD-1 TGE inh | Mcl-1 Bim block | Mcl1 Noxa PPI | Mcl1 Bid PPI | MCL1-BIM inh | BCLXL inh
O=C(C[n+]1ccc(C(=O)N/N=C/c2ccc(OCc3ccccc3)cc2)cc1)c1ccccc1 | -2.6 | 0.0 | 29.6 | 16.7 | -1.7 | -3.1
COc1ccc(-c2cc(C(=O)NCC3CCCO3)on2)cc1OC (stereo unspecified) | 6.9 | x | x | x | 0.7 | 34.0*
N#Cc1ccc(-c2cccnc2)nc1SCC(=O)c1ccccc1 | -87.0 | x | -10.9 | -17.4 | 20.4 | 35.8*
COc1ccc(N2CCC(CNC(=S)Nc3c(C)cc(C)cc3C)C2)cc1 (stereo unspecified) | -4.0 | x | 4.8 | -79.5 | 10.2 | 10.8
COC(=O)c1cc2sc(Cl)cc2n1CC(=O)Nc1cccc(SC)c1 | 2.9 | 0.0 | -6.7 | 95.8* | -4.3 | -3.1
CCOc1ccc(/C=C/[N+](=O)[O-])c2ccccc12 | 0.8 | 0.0 | 76.3* | 45.3 | 6.9 | -3.3
COC(=O)c1cc2sc(Cl)cc2n1CC(=O)Nc1ccc(OC)c(OC)c1OC | 6.9 | 2.0 | 5.5 | 1.4 | -2.7 | 1.6
COc1ccc(Cc2c(O)nc(SC)n(C(C)=O)c2=O)cc1 | 3.5 | 67.0* | 8.0 | -75.6 | 4.4 | 7.2
COc1ccc(/C=N/Nc2nc(-c3ccc(C)cc3)c(NC(C)=O)s2)cc1OC | -15.7 | x | 56.8* | -32.9 | -6.0 | -1.8
O=C(OCCN1C(=O)c2ccccc2C1=O)c1cc(S(=O)(=O)N2CCOCC2)ccc1Cl | 5.7 | -5.0 | -2.8 | -5.7 | 3.1 | 1.7
CC1=CC2=NC(=O)/C(=C\c3cccn3CCOc3ccccc3C)C(=N)N2O1 | 3.2 | -3.0 | 4.9 | -4.3 | -2.1 | 1.1
COC(=O)c1ccc(CSc2nnc3n(Cc4ccccc4OC)c(=O)c4ccccc4n23)o1 | -4.1 | -2.0 | 6.1 | -14.7 | -2.4 | -10.2
CCOc1cc(C2CC(=O)NC(SCC)=C2C#N)ccc1O (stereo unspecified) | 4.8 | 3.0 | 25.1 | -11.7 | 6.0 | 5.2
COCCN(CCOC)C(=O)c1c[nH]c2ccc(S(=O)(=O)N(C)c3ccc(F)cc3)cc2c1=O | 0.0 | -3.0 | 40.8 | 62.3* | 3.4 | 5.0
COc1cccc(/C=N/Nc2nnc(C)n2N)c1OCc1ccccc1Cl | -2.8 | -3.0 | 9.9 | -17.1 | -7.1 | -1.0
COc1cc(C2Nc3cccc4cccc(c34)N2)cc(OC)c1OC(C)=O | 10.2 | 10.0 | 82.5* | 12.4 | 45.5* | 38.8*
COc1ccc(C2(C)NC(=O)N(CC(=O)NCCC3=CCCCC3)C2=O)cc1OC (stereo unspecified) | 1.4 | -1.0 | 6.0 | 84.3* | -21.2 | -6.0
COCCOC(=O)C1=C(C)NC(=O)NC1c1c(Cl)nc2ccccn2c1=O (stereo unspecified) | 12.0 | -2.0 | 1.9 | 1.6 | -4.4 | 3.2
COc1cc(Cl)c(C)cc1NC(=O)CCCn1c(=O)oc2ccccc21 | -6.0 | -1.0 | 25.5 | 95.3* | 0.2 | 0.4
CC(C)CC(Nc1ncnc2scc(-c3ccccc3)c12)C(=O)O (stereo unspecified) | -5.4 | x | x | x | 3.7 | 2.7
O=c1[nH]c(CN2CCN(c3ccc(O)cc3)CC2)nc2scc(-c3ccc(Cl)cc3)c12 | 3.4 | 11.0 | 66.3* | -55.3 | 9.2 | 12.9
Cc1cc(C(C)C)n2c(nc3ccccc32)c1C#N | -3.0 | 0.0 | 11.8 | -32.2 | -4.7 | 4.3
CC(NC(=O)c1ccccc1)C(=O)OCC(=O)c1ccc(Br)cc1 (stereo unspecified) | -1.0 | x | x | x | 9.8 | 169.1*
O=c1c(Cl)c(N/N=C/c2ccc(Br)cc2)cnn1-c1ccccc1 | 6.6 | -3.0 | 51.6* | 63.4* | -1.1 | -24.2
COc1cccc(CN(C)C(=O)CCC(=O)c2cc(Br)ccc2OC)c1 | -7.7 | x | x | x | x | x
SMILES | GLD-1 TGE inh | Mcl-1 Bim block | Mcl1 Noxa PPI | Mcl1 Bid PPI | MCL1-BIM inh | BCLXL inh
COc1ccc(-c2nnc3n2CCCCC3)cc1OC | 5.4 | x | x | x | 1.1 | 6.7
CCCCCOc1ccc(/C=c2\sc3nc(=O)c(-c4ccccc4)nn3c2=O)cc1OC | 1.0 | -9.0 | 21.1 | -16.0 | -13.8 | -4.5
CCN(CC)c1ccc(NC(=O)CSc2ccsc2[N+](=O)[O-])c(C)c1 | 2.9 | -4.0 | 66.3* | -85.7 | 33.1 | 7.2
O=C(c1ccc(F)cc1)N(c1ccccn1)C1CCCCC1 | -5.0 | -1.0 | 21.9 | -13.7 | 3.2 | 8.2
COc1ccccc1CNC(=O)CNCC1CCCO1 (stereo unspecified) | 9.2 | 0.0 | 14.6 | 50.5* | 1.1 | 6.7
COc1ccc(N2CCC(CNC(=S)Nc3cccc(C)c3)C2)cc1 (stereo unspecified) | -3.1 | 3.0 | 72.6* | -73.4 | -0.6 | 2.7
CCN(C(=O)CCc1nnc2ccc(N3CCC4(CC3)OCCO4)nn12)c1ccccc1 | -0.9 | x | x | x | 5.1 | 1.5
COc1cccc(CC(=O)Nc2ccc(S(=O)(=O)N3CCOCC3)cc2)c1 | -0.6 | x | x | x | -1.5 | 1.2
O=C(CSc1nnc(SCc2cccc3ccccc23)s1)N=Nc1c(O)[nH]c2ccccc12 | -0.4 | -12.0 | 60.2* | 78.7* | -10.5 | -4.9
Cc1ccc2c(CN3CCN(S(=O)(=O)c4ccccc4C(F)(F)F)CC3)cc(=O)oc2c1C | 7.1 | x | x | x | 3.7 | -0.6
COc1ccc(N2C(=O)c3ccccc3C2O)cc1 (stereo unspecified) | 9.3 | x | x | x | 9.0 | 3.7
Cc1ccc(/C=C(\CCC(=O)O)c2nc3ccccc3s2)cc1[N+](=O)[O-] | 0.4 | -4.0 | 26.8 | 4.5 | 1.1 | 3.3
Cc1ccc(C)c(NC(=O)Nc2ccc3c(c2)OCO3)c1 | 2.7 | x | x | x | 1.0 | 2.2
COc1cc(NC(=O)COc2ccccc2[N+](=O)[O-])ccc1NC(=O)c1cccs1 | x | -2.0 | 57.0* | 16.4 | x | x
O=C(COc1ccc(-c2ccccc2)cc1)NNC(=O)Nc1ccc(F)cc1F | 4.3 | x | x | x | -2.3 | 1.1
CCOCCn1c(=NC(=O)/C=C/c2ccccc2Cl)sc2cc(NC(C)=O)ccc21 | 9.9 | -1.0 | 31.5 | 61.0* | 1.5 | 1.3
CCCCCN1CC(=O)N2Cc3[nH]c4ccccc4c3C[C@H]2C1=O | 5.5 | x | x | x | -8.5 | -2.6
CC1=CC(C#N)(C#N)C(C#N)(C#N)C(c2ccccc2)N1 (stereo unspecified) | 118.9* | -2.0 | 19.2 | -27.2 | 151.2* | 144.9*
O=C(c1cnn2c(C(F)(F)F)cc(-c3cccs3)nc12)N1CCOCC1 | 1.5 | 0.0 | 9.9 | 68.8* | -0.3 | -3.2
COc1ccc2nc(SCC(C)=O)c(C#N)cc2c1 | -7.7 | 8.0 | -20.8 | -52.9 | 17.5 | 32.4*
Cc1ccc(O)c(N=CC2=C(O)c3ccccc3C2=O)c1 | 13.8 | -1.0 | 63.4* | -39.4 | 43.2* | 38.1*
O=c1[nH]c2ccccc2nc1C(F)(F)C(F)F | 3.4 | 0.0 | 12.2 | 63.0* | -7.0 | 2.4
O=C1c2ccc([N+](=O)[O-])cc2NC(c2ccco2)N1/N=C/c1ccco1 (stereo unspecified) | -2.1 | x | 84.3* | -24.4 | -13.1 | -3.9
